KB-V1 cytotox: qHTS assay for MDR1-selective chemotherapeutics: Primary screen using the drug-selected MDR subline cells KB-V1 | KB-V1 MDR cells viability, CellTiter-Glo, 72 h | Potency, µM (highest dose often 46.1 µM), hits mostly cytotoxic | 3.4% of 400,000 active | AID 1347076, 2019; note: % is set by controls: 0 for no effect and ±100 for the full control effect; nearly all actives have a fitted effect of over 60% in size
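KB-V1 cells (P-gp-expressing MDR subline of KB-3-1) in phenol-red-free DMEM with 10% FBS were exposed to library compounds over a concentration series for 72 h at 37 degrees C. Viability read by CellTiter-Glo luminescence; concentration-effect curves fitted after normalization.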
MCF10A rerep: A quantitative high throughput screen for small molecules that induce DNA re-replication in MCF 10a normal breast cells. AID 624296, 2012. MCF 10A DNA re-replication, Hoechst nuclear intensity, 48 h. 2.9% of 350,000 active. Potency, µM (top dose mostly 46.1 µM), for the others: top-dose activity, positive = re-replication, actives largely listed as activators; note: % of control where 0% means no effect; nearly all actives have a fitted effect of over 50% in size
SW480 rereplic: A quantitative high throughput screen for small molecules that induce DNA re-replication in SW480 colon adenocarcinoma cells; SW480 DNA re-replication, Hoechst DNA content imaging, 48 h; AID 624297, 2012; 1.8% of 340,000 active; Potency, µM (titrated, usually from 46.1 µM), for inactives: top-dose re-replication activation, most hits filed as activators; note: % of control where 0% means no effect; nearly all actives have a fitted effect of over 55% in size
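Image-based read-out: total Hoechst fluorescence of nuclei (405 nm excitation, 500-530 nm emission), with hits raising the fraction of high-intensity nuclei. SW480 colon cells incubated 48 hr with compounds at 37 C.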
KB-3-1 cytotox: qHTS assay for MDR1-selective chemotherapeutics: Primary screen using the parental adenocarcinoma cell KB-3-1 | KB-3-1 viability, CellTiter-Glo ATP luminescence, 72 h | Potency, µM (highest dose often 46.1 µM), hits mostly cytotoxic | 1.4% of 400,000 active; note: % is set by controls: 0 for no effect and ±100 for the full control effect; nearly all actives have a fitted effect of over 60% in size
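Here the drug-naive KB-3-1 line serves as comparator for MDR sub-line selectivity; cells received compound titrations, 72 h at 37 °C, then CellTiter-Glo readout.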
ELG1 DNA repair: qHTS screen for small molecules that inhibit ELG1-dependent DNA repair in human embryonic kidney (HEK293T) cells expressing luciferase-tagged ELG1; 2.3% of 330,000 active; HEK293T ELG1-luciferase reporter, luminescence, 16 h; DNA damage induced by 5-fluorouridine; AID 504467, 2011; Potency, µM (top dose mostly 46.1 µM), for the others: at the top dose activity change, negative = inhibition, most hits filed as inhibitors; note: % is set by controls: 0 for no effect and ±100 for the full control effect; nearly all actives have a fitted effect of over 55% in size
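HEK293T cells expressing luciferase-tagged ELG1 (2,000/well) received 5-Fluorouridine plus compound or DMSO for 16 hr at 37 °C. Luciferase was read by ONE-Glo luminescence after 30 min at room temperature.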
The depositor's hits bear a star; i = inactive; ? = inconclusive; / = no result given; [ ] = remark or other dose. This is a sample that favours compounds with a hit; in the whole collection about 8.2% have one here. Calls come from the whole dose curve; as a rule, active = well fitted curve in the direction sought with a large enough effect; inconclusive = small, poorly fitted or top-dose-only effect, or another doubt; inactive = no such curve, though single readings can be large; an effect the other way counts as inactive or inconclusive. Potency is the fitted concentration of half-maximal effect.

SMILES	KB-V1 cytotox	MCF10A rerep	SW480 rereplic	KB-3-1 cytotox	ELG1 DNA repair
CC(=O)c1ccc(OC2(C)CCN(Cc3ccc4ccccc4c3)C2)cc1 (stereo not drawn)	i	/	/	i	/
CCc1nc(Nc2ccc(N3CCN(C(C)=O)CC3)cc2)c2oc3ccccc3c2n1	?	?	1%	?	9.2µM*
CCOc1cc(N2CCOCC2)c(OCC)cc1NC(=O)COC(=O)CCn1c(C)csc1=O	i	-3%	-5%	i	8%
COc1cc(N/N=C(\C)c2ccc(O)c(C)c2)nc(-c2ccccc2)n1	i	?	?	i	-17%
CCOc1ccc(S(=O)(=O)NCc2ccccn2)cc1NC(=O)c1ccccc1	6.5µM*	?	?	2.3µM*	?
COc1cc(OC)c(C(=O)OCC(=O)N2CCOCC2)cc1OC	i	0%	-2%	i	14%
COc1cccc(NC(=O)c2oc3ccccc3c2NC(=O)c2ccc(F)c(F)c2)c1	i	/	/	i	/
CCN(CC(=O)Nc1ccc2c(c1)OCCO2)S(=O)(=O)c1cccs1	i	16µM*	-2%	i	29%
COc1ccc(-c2c(N)cnc(C(=O)O)c2C)c(OCc2ccccc2)c1OC	?	/	/	i	/
O=Nc1nc2ncccn2c1-c1ccccc1	?	13µM*	9.2µM*	i	/
COn1c(C)c(C(C)=O)c2c3nonc3ccc21	i	-1%	3%	i	21µM*
CCOC(=O)c1ccc(N2CC3=C(C2=O)C(c2ccc(OC)cc2)NC(=O)N3C)cc1 (stereo not drawn)	i	/	/	i	/
C#CCn1c(=NC(=O)c2ccc(S(=O)(=O)N3CCc4ccccc4C3)cc2)sc2cc(S(N)(=O)=O)ccc21	?	4.1µM*	?	?	?
COC(=O)[C@@]1(Cc2ccccc2)[C@@H]2C(=CC(=O)[C@H]2CC(=O)C(=O)N(C)C)CN1C(=O)c1ccccc1	i	26µM*	?	21µM*	7.3µM*
Cc1nc2ccc(S(=O)(=O)NCC(=O)N(C)Cc3ccccc3)cc2s1	?	-1%	-2%	i	?
C=C1C(=O)O[C@@H]2[C@H]1[C@@H](OC(=O)/C(C)=C/C)C/C(C)=C\C(=O)/C=C(\C)[C@@H]2O	?	19%	?	2.9µM*	?
Cc1ccc(N=C2NC(=O)/C(=C/c3cccn3C)S2)cc1	?	?	10µM*	?	?
CC[C@]12C(=O)N(C)C[C@H]([C@@H]3C(=O)N(C)C(=O)[C@@H]31)N2C(=O)c1ccc(Br)cc1	i	5%	?	i	/
Cc1ccc(C(c2cc(Cl)c3cccnc3c2O)N2CCN(C)CC2)cc1 (stereo not drawn)	i	11%	?	?	16µM*
CC1N(C)c2cc(NC(=O)c3cccs3)c(P(=O)(Nc3ccc([N+](=O)[O-])cc3)N3CCOCC3)cc2C1(C)C (stereo not drawn)	i	-10%	14%	i	18µM*
CC[C@@]1(C(=O)OC)N[C@H](CN(C)S(=O)(=O)c2ccc(C(F)(F)F)cc2)[C@@H]2C(=O)N(C)C(=O)[C@@H]21	i	-5%	?	i	4%
COc1ccc2nc(Nc3nc(CSc4ccc(C)cc4)cc(=O)[nH]3)nc(C)c2c1	i	7%[9.22 µM]	-8%	?	?
CCCCn1c(SCC(=O)N2CCN(c3ccccc3)CC2)nc2ccsc2c1=O	8.2µM*	?	16%	i	?
OCCNc1ncnc2ccc(Br)cc12	i	-1%	-15%	i	9.2µM*
CCOc1ccc(-n2nc3ccc(NC(=O)c4ccc(C)cc4C)cc3n2)cc1	i	/	/	i	/
SMILES	KB-V1 cytotox	MCF10A rerep	SW480 rereplic	KB-3-1 cytotox	ELG1 DNA repair
COc1ccc(CC(=O)Nc2ccc(OC)nc2)cc1	i	-3%	6%	i	10%
N#Cc1ccc(-c2ccc(Cl)cc2)nc1SCC(=O)c1cccc(Cl)c1	?	-2%[9.22 µM]	-22%	?	?
CCCc1nnc(NC(=O)Cc2coc3ccc(C)cc23)s1	i	/	/	i	/
CC(=O)OCC1O[C@@H](O[C@@H]2C[C@H]3C(C)(C)[C@H](OC(C)=O)CC[C@]3(C)[C@H]3CC[C@]45C[C@]4(CC[C@H]5[C@@H](C)C[C@@H](O)[C@H](O)C(C)(C)O)[C@@]32C)[C@H](O)[C@@H](O)[C@@H]1O (stereo partly drawn)	/	7.3µM*	21µM*	/	?
O=C(Cn1nc(-c2ccccc2)c2c(c1=O)CCCC2)Nc1ccc(F)c(Cl)c1	?	/	/	23µM*	/
O=C(NCC1CCCO1)c1ccc(Cl)c(S(=O)(=O)N2CCOCC2)c1 (stereo not drawn)	i	-3%	-3%	i	6%
CCC(C)NCCOCCOc1ccc(C)cc1Br (stereo not drawn)	i	-1%	17%	i	-1%
c1ccc(CSc2ncnc3sccc23)cc1	i	-3%	-2%	i	?
O=C(c1cccc(S(=O)(=O)Nc2ccccc2Cl)c1)N1CCC1	i	0%	-2%	i	-10%
Cc1ccc(S(=O)(=O)NC(C)(C)CN2CCc3ccccc3C2)cc1	?	20%	6.5µM*	i	0%
COc1cccc(C(C(=O)NCc2ccccc2)N2CCN(c3cccc(C)c3C)CC2)c1OC (stereo not drawn)	16µM*	/	/	?	/
Cc1nc2ccc(S(=O)(=O)NCC(=O)N3CCCCC3)cc2s1	i	-3%	-1%	i	-4%
Cc1ccccc1-c1nc(S(=O)(=O)c2ccccc2)c(NCCCN2CCOCC2)o1	i	-3%	5%	23µM*	17%
CCOc1ccc(N(C)S(=O)(=O)c2cc(-c3cc(C)no3)ccc2C)cc1	?	?	21µM*	?	?
O=C(Nc1ccccc1N1CCN(C(=O)c2ccc(Cl)cc2)CC1)c1ccc2c(c1)OCO2	?	10%	8%	i	16µM*
Cc1ccc(-c2c(C)n3c4c(=O)n(C)c(=O)n(C)c4nc3n2-c2cccc(O)c2)cc1	18µM*	/	/	?	/
CCc1ccc2oc(C(=O)Nc3ccccc3OC)cc(=O)c2c1	i	/	/	i	/
COc1ccc(O)c(/C=N/NC(=O)c2ccc(N3CCCC3=O)cc2)c1	i	11%	2.3µM*	?	8%
N#C/C(=C\c1ccc(O)c(Br)c1)C(=O)NCc1ccccc1	i	21µM*	8.2µM*	i	-3%
COc1cc(/C=N/Nc2ncc(C(F)(F)F)cc2Cl)cc(OC)c1O	21µM*	-4%	-3%	?	13µM*
CC1CC(OC(=O)C2CCN(S(=O)(=O)c3ccc(F)cc3)CC2)C(=O)O1 (stereo not drawn)	i	2%	-110%	i	9%
COc1ccc(Cl)cc1NC(=S)N(CCCN1CCOCC1)Cc1cn(C)c2ccccc12	i	?	23µM*	?	-26%
O=C(CSc1ncn(-c2ccccc2)n1)Nc1nc2c(s1)CCCC2	i	5%	8%	i	?

Source: PubChem
